Sampled rows, rich in hits. Any-hit rate of the full collection: about 1.1%.
RXFP1 agonist: activates the human relaxin receptor RXFP1. Q9HBX9. HEK293T-RXFP1 cAMP TR-FRET, 30 min; response scale: percent of porcine relaxin response, buffer zero. Potency, µM (doses to about 57.5 µM), inactives show at the top dose activation, usual class: activators. 370,000 tested, 0.3% active; note: potency is the fitted concentration of half-maximal effect; % is set by controls: 0 for no effect and ±100 for the full control effect; nearly all actives have a fitted effect of over 60% in size
Target sequence (Q9HBX9 whole entry, looked up): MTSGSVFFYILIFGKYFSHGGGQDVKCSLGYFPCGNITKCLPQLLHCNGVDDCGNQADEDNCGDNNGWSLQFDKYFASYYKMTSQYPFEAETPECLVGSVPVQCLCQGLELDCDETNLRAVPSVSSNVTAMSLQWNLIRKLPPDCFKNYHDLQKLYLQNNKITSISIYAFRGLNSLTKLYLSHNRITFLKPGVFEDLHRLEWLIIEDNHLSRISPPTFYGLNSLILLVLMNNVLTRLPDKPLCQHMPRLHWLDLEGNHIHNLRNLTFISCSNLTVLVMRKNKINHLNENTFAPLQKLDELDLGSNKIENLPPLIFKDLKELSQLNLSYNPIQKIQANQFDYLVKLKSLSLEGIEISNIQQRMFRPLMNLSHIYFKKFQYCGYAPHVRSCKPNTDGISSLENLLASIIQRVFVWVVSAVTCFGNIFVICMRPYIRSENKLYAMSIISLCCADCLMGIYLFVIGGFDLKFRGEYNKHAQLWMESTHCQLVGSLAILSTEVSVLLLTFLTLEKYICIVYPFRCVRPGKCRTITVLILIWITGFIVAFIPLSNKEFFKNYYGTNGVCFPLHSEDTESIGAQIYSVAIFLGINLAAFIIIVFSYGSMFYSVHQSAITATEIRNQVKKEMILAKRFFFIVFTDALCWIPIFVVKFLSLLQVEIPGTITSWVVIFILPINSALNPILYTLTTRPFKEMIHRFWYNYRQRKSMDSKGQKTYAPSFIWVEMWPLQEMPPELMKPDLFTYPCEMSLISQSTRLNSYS
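HEK293T cells stably expressing RXFP1 were pretreated with the PDE4 inhibitor Ro 20174, exposed to compounds for 30 min at 37C, lysed, and cAMP was read by TR-FRET. Data normalized to buffer (basal) and 29 nM porcine relaxin (100%).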
RXFP1 antag: RXFP1 (human) relaxin receptor antagonism; Q9HBX9; HEK293-RXFP1, relaxin-stimulated cAMP HTRF, 30 min; active compounds read low; activity change, negative = inhibition, % at 57.5 µM; 350,000 tested, 0.59% active; AID 1259400;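 active = activity change of -60% or lower, but not beyond a set lower limit; inconclusive = change between -60% and -40%, or beyond the set limit; inactive = change above -40%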; note: % is set by controls: 0 for no effect and ±100 for the full control effect
ASM inhibitor: blocks human secretory acid sphingomyelinase | 340,000 tested, 0.006% active | placental ASM, HMU-PC fluorogenic substrate, 60 min | Potency, µM (top dose mostly 57.5 µM), for the others: at the highest dose activity change, negative = inhibition, usual class: inhibitors; note: potency is the fitted concentration of half-maximal effect
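Fluorescence read-out (Ex 386 nm, Em 447 nm) after stopping the reaction at pH 10. Enzyme: ASM from human placenta; substrate HMU-PC0, 9 uM final; 60 min, 37 °C. Compound preincubation 10 min, ambient temperature.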
gsp ag: gsp mutant agonism. gsp mutant cells, cAMP HTRF, 30 min. Potency, µM (doses to about 76.9 µM), without a hit: at the highest dose activation (cAMP increase), actives largely listed as activators. 340,000 tested, 0.13% active. AID 624287; active = well fitted activation curve with a large enough effect; inconclusive = small, poorly fitted or top-dose-only effect, or another doubt; inactive = no such curve, though single readings can be large or run the other way; cell line not stated here;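 note: phosphodiesterase inhibitor Ro 20-1724 added with compounds to block cAMP breakdown; potency is the fitted concentration of half-maximal effect; nearly all actives have a fitted effect of over 60% in size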
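Cells in DMEM/10% FBS with G418 were pretreated with compounds in DMSO plus […] (300 uM stock) for 30 min at 37C. cAMP was measured by HTRF (cAMP-d2 plus anti-cAMP antibody-K) after 30 min at room temperature.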
gsp antagonist: antagonists of gsp mutant (McCune-Albright syndrome); gsp-mutant cells, cAMP HTRF, 30 min; Potency, µM (series often up to 76.9 µM), without a hit: top-dose activity change, negative = inhibition, most hits filed as inhibitors; 340,000 tested, 0.4% active; AID 624288; calls by dose curve; cell line not stated here;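 note: intracellular cAMP measured with PDE inhibitor Ro 20-1724 present during compound exposure; potency is the fitted concentration of half-maximal effect; % is set by controls: 0 for no effect and ±100 for the full control effect; nearly all actives have a fitted effect of over 65% in size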
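Measurement of cellular cAMP by homogeneous time-resolved fluorescence following a 30 min compound exposure at 37C. The PDE inhibitor […] was present throughout; the assay buffer was DPBS with 0.05% BSA and 0.005% Tween 20.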
a7 integrin act: integrin-mediated muscular dystrophy alleviation activation; AID 624291; alpha7betagal myoblasts, beta-gal FDG fluorescence, 48 h; Potency, µM (doses to about 38.3 µM), for inactives: at the top dose activation, most hits filed as activators; 350,000 tested, 0.064% active;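 note: potency is the fitted concentration of half-maximal effect; 100% = response of the positive control SU9516; nearly all actives have a fitted effect of over 60% in size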
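alpha7betagal+/- myoblasts (passage 13, 250/well) treated 48 h at 37C with compounds at 1:260 dilution of DMSO stock. Lysed, then beta-galactosidase activity read as FDG fluorescence (ex 480/em 540) after 30 min, with pre-read for autofluorescence.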
Numbers without * were called inactive; i = inactive; ? = inconclusive; / = no result shown; [ ] = remark or other dose. Unless noted, calls come from the whole dose curve; as a rule, active = well fitted curve in the direction sought with a large enough effect; inconclusive = small, poorly fitted or top-dose-only effect, or another doubt; inactive = no such curve, though single readings can be large; an effect the other way counts as inactive or inconclusive.

SMILES	RXFP1 agonist	RXFP1 antag	ASM inhibitor	gsp ag	gsp antagonist	a7 integrin act
CCc1ccc(-c2nc(CS(=O)CC(=O)NCCc3ccc(C)cc3)c(C)o2)cc1 (centres undefined)	0%	-9	/	/	/	/
COC(=O)c1c(C)[nH]c(C(=O)C(C)OC(=O)C2CC(=O)N(CCc3ccccc3)C2)c1C (centres undefined)	0%	-2	-2%	-39%	3%	8%
Cc1ccc(NC(=O)CCN2CCC(Cc3ccccc3)CC2)cc1	-3%	-14	0%	-5%	8%	-33%
Cc1ccc(S(=O)(=O)Nc2c(NC3CCCCC3)c3ccccc3oc2=O)cc1C	0%	6	75%	27%	-21%	15%
Cc1cc(C)c2sc(N3CCN(C(=O)C4CC4)CC3)nc2c1	2%	/	/	/	/	/
O=C(CCN1C(=O)/C(=C/c2ccccc2Cl)SC1=S)NNC(=O)c1ccccc1O	-4%	-71*	-1%	-16%	-23%	-12%
O=C(Nc1cccc2c1CCCC2)c1cc([N+](=O)[O-])ccc1Cl	-1%	2	-3%	?	-15%	-27%
Cc1cc(-c2ccc(C)c(S(=O)(=O)Nc3cccc(C)n3)c2)on1	3%	-12	/	/	/	/
COc1cc(CN(C(=O)COc2ccccc2Cl)c2ccccn2)cc(OC)c1OC	5%	/	/	/	/	/
COC(=O)c1ccc(/C=C2/SC(=S)N(CCC(=O)N3CCOCC3)C2=O)cc1	3%	-17	-2%	-26%	50µM*	9%
Cc1ccc(NC(=O)C2CCCCC2C(=O)O)cc1C (centres undefined)	4%	-3	0%	-43%	1%	11µM*
COc1ccc(CCNC(=O)Cn2c(=O)n(-c3cc(F)ccc3F)c(=O)c3sccc32)cc1OC	3%	-15	1%	-28%	32µM*	-10%
Cc1ccc(OCC(=O)NNC(=O)C2CCN(c3ncnc4sc(C)c(C)c34)CC2)cc1	2%	-8	-3%	38%[15.4 µM]	-25%	5%
Cc1nc2c(C(=O)NCCC(C)C)c[nH]n2c(=O)c1Cc1ccccc1F	2%	-101*	1%	-19%	20µM*	-33%
CCN(CC)c1ccc(C(=C2C=CC(=[N+](CC)CC)C=C2)c2ccc(S(=O)(=O)O)cc2S(=O)(=O)[O-])cc1	/	-90*	-8%	-16%	?	-1%
CC1CCN(N=Nc2nc3c([nH]2)c(=O)n(C)c(=O)n3C)CC1	/	27	-7%	13µM*	5%	-10%
O=C(O)c1ccc(-n2ncc(Cl)c(Cl)c2=O)cc1	/	5	/	10µM*	/	-11%
Cc1sc2ncnc(N3CCC(C(=O)NNC(=O)COc4cccc(C(F)(F)F)c4)CC3)c2c1C	2%	-31	/	28%	50µM*	-15%
COC(=O)Cc1c(O)ccn(Cc2ccc3c(c2)OCO3)c1=O	-2%	4	2%	-8%[15.4 µM]	14%	10µM*
COc1cc(/C=N/NC(=O)Cn2cnc3c2c(=O)n(C)c(=O)n3C)cc(OC)c1OC	19%	-6	7%	32%[15.4 µM]	9%	22%
Cc1ccc(C(=O)N2CCc3cc(CNS(=O)(=O)c4cccs4)ccc32)cc1	2%	-5	/	/	/	/
CC(Sc1ccc2ccccc2n1)C(=O)O (centres undefined)	11µM*	48	0%	133%[15.4 µM]	16%	-14%
CSc1ccc(C2C(C(=O)c3ccco3)=C(O)C(=O)N2c2nnc(SC)s2)cc1 (centres undefined)	16µM*	-2	1%	?	-5%	-10%
O=C(C[C@@H]1C/C=C\CCCC(=O)OC[C@@H]2CCCN2C1=O)N[C@@H](CO)Cc1ccccc1	/	/	10%	/	7%	-12%
Cc1ccc(NC(=O)CN2C(=O)S/C(=C/c3ccc(O)c([N+](=O)[O-])c3)C2=O)cc1C	0%	-63*	-16%	16%[15.4 µM]	?	-7%
SMILES	RXFP1 agonist	RXFP1 antag	ASM inhibitor	gsp ag	gsp antagonist	a7 integrin act
COc1ccc(-c2nn3c(=O)cc(CN4CCN(C(=O)c5ccc(C(C)(C)C)cc5)CC4)nc3s2)cc1	13%	/	/	/	/	/
Cc1ccc(S(=O)(=O)NCc2ccc3c(c2)cc(C)n3C)cc1	2%	-2	-2%	35%	3%	-24%
C[n+]1c2cc(N)ccc2cc2ccc(N)cc21 (tested in a mixture with another compound)	/	-9	/	/	/	/
CCc1cc(=O)oc2cc(OC(C)=O)cc(OC(C)=O)c12	26%	18	i	10µM*	-1%	19%
COc1ccccc1/C=C/c1nc(C#N)c(NCc2ccccc2)o1	25%	-12	/	/	/	/
C=CCN(CC=C)C(=O)c1ccc(OC2CCN(S(=O)(=O)N(C)C)CC2)cc1	5%	-3	-1%	7%[15.4 µM]	-20%	5µM*
COc1ccc2[nH]c3c(=O)n(Cc4ccc(C(=O)N5CCCCCC5)cc4)c(=S)[nH]c3c2c1	4%	-26	-5%	21%	1%	?
O=C(NC1CCN(Cc2ccccc2)C1)c1cccc(S(=O)(=O)N2CCOCC2)c1 (centres undefined)	1%	-5	-2%	22%	9%	1%
COc1ccc(C(=O)NCCN2CCN(C(=O)c3ccc(OC)c(OC)c3)CC2)cc1OC	3%	-7	4%	-2%[15.4 µM]	13%	22%
COc1cccc(NC(=O)c2ccc(-c3ccc([N+](=O)[O-])cc3)o2)c1	2%	-2	-11%	-12%	-12%	19%
O=S(=O)(c1ccc(Nc2ccc(-c3ccc4c(c3)OCCO4)nn2)cc1)N1CCCC1	0%	0	-6%	-74%	2%	-43%
COc1cc(C(C)=O)ccc1OCC(=O)Nc1ccc2nc(C)sc2c1	?	1	1%	?	6%	-3%
Cc1ccc(C(=O)N(Cc2ccc(N(C)C)cc2)Cc2ccco2)cc1	-1%	-22	/	/	/	/
CCOC(=O)C1CCN(C(=O)CN2C(=O)CSc3ccc(S(=O)(=O)N4CCOCC4)cc32)CC1	21%	11	2%	3.5µM*	5%	5%
COC(=O)c1cccc(Oc2nc3c(c(=O)n(C)c(=O)n3C)n2Cc2ccc(C)cc2)c1	/	-2	-15%	7.9µM*	10%	0%
Cc1ccc(-c2nc3c4ccccc4n(CC(=O)N4CCN(c5ccccc5F)CC4)c(=O)n3n2)cc1	7%	-3	/	/	/	/
COc1ccccc1CNC(=O)c1cc(-c2ccccc2C)n(CC2CC(c3cccc([N+](=O)[O-])c3)=NO2)n1 (centres undefined)	-1%	/	-4%	/	-5%	15%
Cc1cc(SCC(=O)N/N=C/c2ccc(O)cc2O)nc2ccccc12	0%	-26	-15%	?	35µM*	-31%
Cc1ccc(-n2ncc(C(=O)NCCc3c[nH]c4ccccc34)c2C2CCN(C(=O)OC(C)(C)C)CC2)cc1C	0%	/	/	/	/	/
COC(=O)[C@H](CC(C)C)N(Cc1ccccc1)S(=O)(=O)N(Cc1ccc(OC)cc1)[C@@H](CC(C)C)C(=O)OC	/	/	2%	/	50µM*	-12%
COc1ccc(-n2nc(C(=O)NCC(=O)NCCCN3CCOCC3)c3ccccc3c2=O)cc1Cl	?	17	25%	41%[15.4 µM]	15%	12%

Bioassay records: PubChem BioAssay, National Center for Advancing Translational Sciences (NCATS)
